RE007 growth inh = less growth of the S. pombe RE007 Vpr strain | S. pombe RE007 Vpr strain, BacTiter-Glo ATP luminescence, 24 h | Potency, µM (doses to about 92.2 µM), inactives show at the highest dose activity change, negative = less growth, actives largely listed as inhibitors | hit rate 0.21% among 360,000 | AID 651644; active = well fitted falling curve with a large enough effect; inconclusive = small, poorly fitted or top-dose-only effect; inactive = no such curve, though single readings can be large or run the other way; also: % is scaled to controls: 0 for no effect and ±100 for the full control effect; nearly all actives have a fitted effect of over 50% in size
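Fission yeast strain RE007, carrying one chromosomally integrated HIV-1 vpr copy, was seeded at OD 0.01 in PMG+AL medium with 23 nL pinned compound. After 24 h at 30 °C and 99% humidity, viability was read by BacTiter-Glo luminescence.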
Tb PYK inh = inhibitors of Trypanosoma brucei pyruvate kinase; Q57TT1; TbPYK enzyme, Kinase-Glo Plus ATP luminescence, 45 min; Potency, µM (doses to about 76.8 µM), inactives show at the highest dose activity, negative = inhibition, actives largely listed as inhibitors; hit rate 0.12% among 410,000; AID 624173; also: % is scaled to controls: 0 for no effect and ±100 for the full control effect; nearly all actives have a fitted effect of over 50% in size
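TbPYK + substrate in 50 mM TEA pH 7.2, 100 mM KCl, 10 mM MgCl2, 0.05% BSA, 0.01% Tween-20; cpd pinned; ADP 130 uM final; 45 min RT; Kinase-Glo Plus 10 min; luminescence endpoint.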
NS1 function inh = influenza NS1 inhibition; Potency, µM (top dose mostly 46.1 µM), for the others: top-dose activity, positive = more growth; hit rate 0.4% among 270,000; AID 2326; calls by dose curve; also: actives are rising curves; nearly all actives have a fitted effect of over 50% in size
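A cell-based growth assay was used: compounds that relieve NS1-induced slow growth of budding yeast raise OD600. Assay medium was yeast nitrogen base with ammonium sulphate and -URA supplement, pH 6.0, with 2% galactose.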
Sm TGR inh = blocks Schistosoma mansoni thioredoxin glutathione reductase; Q962Y6; purified TGR, DTNB reduction, TNB absorbance 405 nm; Potency, µM (highest dose often 114 µM), for inactives: at the highest dose activity change, negative = inhibition, hits mostly inhibitors; hit rate 3% among 360,000; AID 485364; also: % is scaled to controls: 0 for no effect and ±100 for the full control effect; nearly all actives have a fitted effect of over 60% in size
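Kinetic colorimetric format: TGR-catalysed, NADPH-driven DTNB reduction monitored via TNB absorbance. Enzyme dispensed at 20 nM; compound exposure 15 min at room temperature before reaction start.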
FBPA Giardia inh = inhibitors of Giardia lamblia fructose-1,6-bisphosphate aldolase; Potency, µM (doses to about 59.6 µM), without a hit: at the top dose activity, negative = inhibition, actives largely listed as inhibitors; purified Giardia FBPA; hit rate 0.71% among 290,000; A8B2U2; also: % is scaled to controls: 0 for no effect and ±100 for the full control effect; nearly all actives have a fitted effect of over 55% in size
Target sequence (A8B2U2 whole entry, looked up): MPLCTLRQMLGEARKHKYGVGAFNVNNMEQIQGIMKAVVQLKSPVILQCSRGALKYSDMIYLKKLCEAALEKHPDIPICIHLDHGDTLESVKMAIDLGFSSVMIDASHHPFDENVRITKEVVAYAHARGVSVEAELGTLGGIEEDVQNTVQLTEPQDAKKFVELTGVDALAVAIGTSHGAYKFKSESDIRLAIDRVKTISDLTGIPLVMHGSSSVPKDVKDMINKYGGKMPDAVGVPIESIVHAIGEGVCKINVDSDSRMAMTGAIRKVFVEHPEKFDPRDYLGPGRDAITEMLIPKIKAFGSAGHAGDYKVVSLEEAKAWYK
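Giardia FBPA (40 nM reagent) was preincubated 10 min at RT with compound (up to 57.5 uM final), then substrate plus GAPDH/TPI/NAD/arsenate coupling system with diaphorase/resazurin was added; resorufin fluorescence (525/598 nm) was read after 20 min.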
LmPK inhibitor = LmPK (Leishmania mexicana) enzyme inhibition. Potency, µM (titrated, usually from 57.5 µM), without a hit: at the highest dose activity change, negative = inhibition, actives largely listed as inhibitors. Q27686. purified LmPK, Kinase-Glo ATP luminescence, 1 h. hit rate 0.37% among 290,000; also: % is scaled to controls: 0 for no effect and ±100 for the full control effect
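qHTS format; LmPK 0.1 nM; substrates PEP 0.5 mM and ADP 0.1 mM. One-hour room-temperature incubation, then coupled luciferase luminescence; 0.5 nM enzyme wells mark activation.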
* = called active by the depositor; [ ] = another dose, or the depositor's remark. Shown are actives, neighbours in structure and some others; about 3.5% of the full set was active somewhere. Unless noted, calls follow the shape of the dose curve; as a rule, active = well fitted curve in the direction sought with a large enough effect; inconclusive = small, poorly fitted or top-dose-only effect, or another doubt; inactive = no such curve, though single readings can be large; an effect the other way counts as inactive or inconclusive. Potency is read from the fitted curve at half-maximal effect.

Screening COc1ccc(S(=O)(=O)n2ccnc2)cc1C(C)(C)C returned Tb PYK inh 2% and Sm TGR inh 4%.
Screening N#Cc1c(NC(=O)c2ccc([N+](=O)[O-])o2)sc2c1CCC2 returned RE007 growth inh inconclusive, Tb PYK inh -14%, NS1 function inh -76%, Sm TGR inh 35µM*, FBPA Giardia inh inconclusive and LmPK inhibitor -14%.
Cc1ccc(C(=O)N2CCN(c3ccccc3)CC2)cc1NC(=O)c1ccco1 was read as RE007 growth inh 8%, Tb PYK inh -5%, NS1 function inh -4%, Sm TGR inh -24% and LmPK inhibitor 0%.
`CSc1ccc(CCNC(=O)c2ccc(CS(=O)Cc3ccccc3Cl)o2)cc1` (stereo not given) gave RE007 growth inh 8%, Tb PYK inh -6%, NS1 function inh -10%, Sm TGR inh -20% and LmPK inhibitor -2%.
Screening O=[N+]([O-])c1ccccc1/C=N/n1c(C2CCCCC2)n[nH]c1=S returned RE007 growth inh 27%, Tb PYK inh inconclusive, NS1 function inh -31%, Sm TGR inh -15%, FBPA Giardia inh -2% and LmPK inhibitor -19%.
`CCN1C(C(=O)c2ccccc2)=C(OC(=O)COc2ccc(OC)cc2)c2ccccc2S1(=O)=O` gave Tb PYK inh -5% and Sm TGR inh 11µM*.
`c1ccc(Nc2scc(-c3ccccc3)[n+]2Cc2ccco2)cc1` gave RE007 growth inh -19%, Tb PYK inh -4%, Sm TGR inh 40µM*, FBPA Giardia inh -16% and LmPK inhibitor 1%.
CCNC(=S)N1CCN(Cc2ccc3c(c2)OCO3)CC1 was read as RE007 growth inh 17%, Tb PYK inh 0%, NS1 function inh 2%, Sm TGR inh 16%, FBPA Giardia inh 5% and LmPK inhibitor 2%.
`CCOC(=O)COc1ccc(S(=O)(=O)NCc2ccco2)cc1` gave RE007 growth inh 6%, Tb PYK inh -30%, NS1 function inh 5%, Sm TGR inh 50µM*, FBPA Giardia inh -1% and LmPK inhibitor 6%.
Screening O=C(/C=C/c1ccco1)N(Cc1cccc(Cl)c1)C1CCS(=O)(=O)C1 (stereo not given) returned RE007 growth inh 7%, Tb PYK inh -13%, NS1 function inh 2%, Sm TGR inh 2.8µM*, FBPA Giardia inh -1% and LmPK inhibitor -2%.
COCCn1c(SCC(=O)Nc2ccc(F)c(Cl)c2)nc2c(oc3ccccc32)c1=O was read as Tb PYK inh -9% and Sm TGR inh 1%.
For Oc1ccc(Cl)cc1-c1cc(-c2ccco2)[nH]n1 the results were RE007 growth inh inconclusive, Tb PYK inh -16%, NS1 function inh -230%, Sm TGR inh 45µM*, FBPA Giardia inh -19% and LmPK inhibitor 5%.
O=C(CCN1CCN(c2ccccc2)CC1)N/N=C/c1ccc([N+](=O)[O-])o1 was read as RE007 growth inh -12%, Tb PYK inh -1%, Sm TGR inh 32µM*, FBPA Giardia inh -18% and LmPK inhibitor 4%.
For O=C(NCCSCc1ccccc1Cl)C1CCN(S(=O)(=O)Cc2ccccc2)CC1 the results were Tb PYK inh -10% and Sm TGR inh -12%.
For CC(C)=CC(=O)OCC(=O)Nc1nc(C)c(Cl)cc1Cl the results were RE007 growth inh 5%, Tb PYK inh 4%, NS1 function inh 1%, Sm TGR inh 25%, FBPA Giardia inh 0% and LmPK inhibitor 0%.
Screening Cn1c(=O)c2c(nc(C(=N)SCC(=O)O)n2C)n(C)c1=O returned NS1 function inh 7.9µM*.
Screening CCOC(=O)/C(=N/Nc1ccc(OC)cc1)N1CCCc2ccccc21 returned RE007 growth inh 80%, Tb PYK inh 0%, NS1 function inh -52%, Sm TGR inh -26%, FBPA Giardia inh 16µM* and LmPK inhibitor 1%.
Screening O=C(NCCc1csc(-c2ccc(F)cc2)n1)c1cccs1 returned Tb PYK inh -3% and Sm TGR inh 1%.
Screening N#CC(C#N)=c1ccc2c(c1)NC1(CCCCC1)N=2 returned RE007 growth inh inconclusive, Tb PYK inh inconclusive, NS1 function inh -89%, Sm TGR inh -23%, FBPA Giardia inh inconclusive and LmPK inhibitor 14µM*.
Screening COc1ccc(-c2noc(N3CCC(C(=O)Nc4ccc(C)c(F)c4)CC3)n2)cc1OC returned Tb PYK inh 2% and Sm TGR inh 9%.
For Cc1ccc(S(=O)(=O)/N=C(/Sc2ccccc2C(=O)O)c2ccccc2)cc1 the results were RE007 growth inh 9%, Tb PYK inh -3%, NS1 function inh 15%, Sm TGR inh 35µM* and LmPK inhibitor -2%.
Screening COC(=O)c1cccc(-c2ccc(C(c3c(C)[nH][nH]c3=O)c3c(C)[nH][nH]c3=O)o2)c1 returned RE007 growth inh -6%, Tb PYK inh -11%, Sm TGR inh 14µM*, FBPA Giardia inh 14µM* and LmPK inhibitor -4%.
Screening O=C(/C=C/c1ccco1)Nc1cccnc1 returned RE007 growth inh 5%, Tb PYK inh -12%, NS1 function inh 5%, FBPA Giardia inh -18% and LmPK inhibitor inconclusive.
For COc1ccc(CCN(C)C2CC(=O)N(c3ccccc3)C2=O)cc1OC (stereo not given) the results were RE007 growth inh 6.3µM*, Tb PYK inh -2%, NS1 function inh -87%, Sm TGR inh 11µM*, FBPA Giardia inh -2% and LmPK inhibitor 1%.
Screening COc1ccc(-c2nc3sc(CCNC(=O)c4ccc(Br)o4)c(C)n3n2)cc1 returned Tb PYK inh 3% and Sm TGR inh 12%.
C/C(CC(=O)N(C(C)C)C(C)C)=N\NC(=O)COc1ccc(Cl)cc1Cl was read as RE007 growth inh -18%, Tb PYK inh -13%, Sm TGR inh -3%, FBPA Giardia inh -9% and LmPK inhibitor 9%.
Screening CC(=O)n1cc([C@@H]2C=C(C(=O)N3CCN(Cc4ccc5c(c4)OCO5)CC3)O[C@H](OCCCCO)C2)c2ccccc21 returned RE007 growth inh -12%, Tb PYK inh -4%, NS1 function inh -6%, Sm TGR inh -6%, FBPA Giardia inh -1% and LmPK inhibitor 6%.
Screening CC(=O)Nc1ccc(/C=C2\Sc3ccccc3C2=O)cc1 returned RE007 growth inh 6%, Tb PYK inh -4%, NS1 function inh 0%, Sm TGR inh 6%, FBPA Giardia inh 2% and LmPK inhibitor -1%.

Bioassay records from PubChem BioAssay.
